Results published in paper PMC7862700, “An all-to-all approach to the identification of sequence-specific readers for epigenetic DNA modifications on cytosine”.

Experiments:
Assay in all cases: DAPPL (digital affinity profiling via proximity ligation, sequencing); 10 mM Tris-HCl pH 7.5, 50 mM NaCl, 1 mM DTT, 4% glycerol, room temperature, 30 min; GST-TFs on glutathione beads, 16-mer random dsDNA library, 0.1% formaldehyde crosslink after washing; high values mean tight binding
FEV = biological target: T1, FEV (Homo sapiens, UniProt Q99581 1-238); conditions: protein: recombinant; tags: N-terminal GST; dsDNA, one strand shown
T1 sequence: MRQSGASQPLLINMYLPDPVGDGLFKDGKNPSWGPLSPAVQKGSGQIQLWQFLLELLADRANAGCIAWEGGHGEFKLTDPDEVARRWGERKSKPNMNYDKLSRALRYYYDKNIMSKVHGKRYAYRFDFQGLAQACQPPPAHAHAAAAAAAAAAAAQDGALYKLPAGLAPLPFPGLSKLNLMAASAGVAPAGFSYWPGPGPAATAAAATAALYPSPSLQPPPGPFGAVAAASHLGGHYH
Outline: (§1)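 Beads coated with glutathione captured GST-fused human transcription factors that had been expressed in yeast, and the factors were then given DNA barcodes and pooled with a tag-only sample. The pools were incubated with 200 nmole of a random double-stranded 16-mer DNA library in Tris/NaCl/DTT/glycerol buffer for 30 min at room temperature, washed, crosslinked with 0.1% formaldehyde and proximity-ligated with BsaI/T4 ligase at 37 °C for 1 h. PCR amplification and Illumina NextSeq500 sequencing came last. Binding signal is each hexamer's read frequency for a factor divided by its frequency for the tag-only sample.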

ETV5 = ETV5 (Homo sapiens, UniProt P41161 1-510); conditions: protein: recombinant; tags: N-terminal GST; dsDNA, one strand shown
Outline: as §1

HSF1 = HSF1 (Homo sapiens, UniProt Q00613 1-529); conditions: protein: recombinant; tags: N-terminal GST; chain copies: 3; dsDNA, one strand shown
Outline: as §1

SPIC = biological target: T2, SPIC (Homo sapiens, UniProt Q8N5J4 1-248); conditions: protein: recombinant; tags: N-terminal GST; dsDNA, one strand shown
T2 sequence: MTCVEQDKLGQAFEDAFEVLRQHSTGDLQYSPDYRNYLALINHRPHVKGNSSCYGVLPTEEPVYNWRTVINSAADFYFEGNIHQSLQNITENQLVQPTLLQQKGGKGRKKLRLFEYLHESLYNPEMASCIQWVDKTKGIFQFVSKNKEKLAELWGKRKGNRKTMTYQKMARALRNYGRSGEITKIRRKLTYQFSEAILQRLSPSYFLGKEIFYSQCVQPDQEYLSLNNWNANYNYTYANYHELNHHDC
Outline: as §1

ELF4 = ELF4 (Homo sapiens, UniProt Q99607 1-663); conditions: protein: recombinant; tags: N-terminal GST; dsDNA, one strand shown
Outline: as §1

ELK4 = biological target: T3, ELK4 (Homo sapiens, UniProt P28324-2 1-405); conditions: protein: recombinant; tags: N-terminal GST; dsDNA, one strand shown
T3 sequence: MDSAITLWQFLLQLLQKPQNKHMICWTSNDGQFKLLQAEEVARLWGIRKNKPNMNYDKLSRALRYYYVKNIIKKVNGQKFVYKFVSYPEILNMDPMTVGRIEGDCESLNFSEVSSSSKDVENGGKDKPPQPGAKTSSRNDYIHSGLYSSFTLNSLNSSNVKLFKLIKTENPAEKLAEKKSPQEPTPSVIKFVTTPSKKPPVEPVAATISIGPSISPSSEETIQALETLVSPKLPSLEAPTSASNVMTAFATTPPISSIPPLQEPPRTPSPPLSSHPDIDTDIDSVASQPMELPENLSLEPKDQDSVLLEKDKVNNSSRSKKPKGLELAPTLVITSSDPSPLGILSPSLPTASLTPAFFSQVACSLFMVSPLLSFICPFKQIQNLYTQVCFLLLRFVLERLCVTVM
Outline: as §1

ETV2 = biological target: T4, ETV2 (Homo sapiens, UniProt O00321 1-342); conditions: protein: recombinant; tags: N-terminal GST; dsDNA, one strand shown
T4 sequence: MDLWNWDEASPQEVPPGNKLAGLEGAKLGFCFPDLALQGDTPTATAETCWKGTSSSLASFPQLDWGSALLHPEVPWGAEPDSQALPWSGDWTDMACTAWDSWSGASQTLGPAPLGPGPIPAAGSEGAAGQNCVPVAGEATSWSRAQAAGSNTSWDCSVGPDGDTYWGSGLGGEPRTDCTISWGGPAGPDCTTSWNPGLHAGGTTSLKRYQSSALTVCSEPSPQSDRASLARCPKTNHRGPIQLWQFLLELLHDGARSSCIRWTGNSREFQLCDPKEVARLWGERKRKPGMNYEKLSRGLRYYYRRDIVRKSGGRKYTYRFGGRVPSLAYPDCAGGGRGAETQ
Outline: as §1

ELF3 = biological target: T5, ELF3 (Homo sapiens, UniProt P78545 1-371); conditions: protein: recombinant; tags: N-terminal GST; dsDNA, one strand shown
T5 sequence: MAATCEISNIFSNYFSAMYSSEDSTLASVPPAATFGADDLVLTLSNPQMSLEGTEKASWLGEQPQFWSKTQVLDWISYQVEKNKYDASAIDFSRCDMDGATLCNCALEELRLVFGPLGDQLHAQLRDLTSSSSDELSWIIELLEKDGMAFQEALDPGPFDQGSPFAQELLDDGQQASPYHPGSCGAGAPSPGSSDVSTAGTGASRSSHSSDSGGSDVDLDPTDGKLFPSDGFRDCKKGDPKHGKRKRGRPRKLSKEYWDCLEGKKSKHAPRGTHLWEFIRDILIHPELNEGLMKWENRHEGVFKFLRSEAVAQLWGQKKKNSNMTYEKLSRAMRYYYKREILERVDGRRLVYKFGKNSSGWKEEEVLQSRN
Outline: as §1

CRX = CRX (Homo sapiens, UniProt O43186 1-299); conditions: protein: recombinant; tags: N-terminal GST; dsDNA, one strand shown
Outline: as §1

ETV1 = ETV1 (Homo sapiens, UniProt P50549 1-477); conditions: protein: recombinant; tags: N-terminal GST; dsDNA, one strand shown
Outline: as §1

ERF = biological target: T6, ERF (Homo sapiens, UniProt P50548 1-548); conditions: protein: recombinant; tags: N-terminal GST; dsDNA, one strand shown
T6 sequence: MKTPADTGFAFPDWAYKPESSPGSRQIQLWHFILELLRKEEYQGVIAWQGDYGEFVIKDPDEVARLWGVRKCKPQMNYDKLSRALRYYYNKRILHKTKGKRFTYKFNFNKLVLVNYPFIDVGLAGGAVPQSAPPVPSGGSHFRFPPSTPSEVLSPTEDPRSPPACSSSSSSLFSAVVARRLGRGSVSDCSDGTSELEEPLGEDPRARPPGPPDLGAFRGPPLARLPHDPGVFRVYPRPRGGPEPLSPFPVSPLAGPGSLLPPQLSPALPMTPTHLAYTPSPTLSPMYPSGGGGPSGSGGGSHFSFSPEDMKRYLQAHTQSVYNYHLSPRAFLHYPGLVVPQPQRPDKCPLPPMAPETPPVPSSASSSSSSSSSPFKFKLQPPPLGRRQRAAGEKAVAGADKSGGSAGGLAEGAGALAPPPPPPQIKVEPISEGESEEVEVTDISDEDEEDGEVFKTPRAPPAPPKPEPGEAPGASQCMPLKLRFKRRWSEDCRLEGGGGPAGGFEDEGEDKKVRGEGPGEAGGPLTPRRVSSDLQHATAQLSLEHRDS
Outline: as §1

ETV3L = biological target: T7, ETV3L (Homo sapiens, UniProt Q6ZN32 1-361); conditions: protein: recombinant; tags: N-terminal GST; dsDNA, one strand shown
T7 sequence: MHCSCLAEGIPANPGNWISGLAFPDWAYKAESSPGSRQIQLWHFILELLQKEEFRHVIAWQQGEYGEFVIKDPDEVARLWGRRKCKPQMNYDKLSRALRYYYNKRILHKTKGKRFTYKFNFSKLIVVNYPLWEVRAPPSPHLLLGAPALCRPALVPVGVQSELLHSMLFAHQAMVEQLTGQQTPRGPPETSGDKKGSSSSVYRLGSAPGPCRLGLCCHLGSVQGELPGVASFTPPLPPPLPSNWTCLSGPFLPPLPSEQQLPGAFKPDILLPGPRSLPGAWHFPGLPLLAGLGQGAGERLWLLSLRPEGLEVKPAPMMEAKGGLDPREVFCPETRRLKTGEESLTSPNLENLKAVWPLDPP
Outline: as §1

ETS2 = biological target: T8, ETS2 (Homo sapiens, UniProt P15036 1-469); conditions: protein: recombinant; tags: N-terminal GST; dsDNA, one strand shown
T8 sequence: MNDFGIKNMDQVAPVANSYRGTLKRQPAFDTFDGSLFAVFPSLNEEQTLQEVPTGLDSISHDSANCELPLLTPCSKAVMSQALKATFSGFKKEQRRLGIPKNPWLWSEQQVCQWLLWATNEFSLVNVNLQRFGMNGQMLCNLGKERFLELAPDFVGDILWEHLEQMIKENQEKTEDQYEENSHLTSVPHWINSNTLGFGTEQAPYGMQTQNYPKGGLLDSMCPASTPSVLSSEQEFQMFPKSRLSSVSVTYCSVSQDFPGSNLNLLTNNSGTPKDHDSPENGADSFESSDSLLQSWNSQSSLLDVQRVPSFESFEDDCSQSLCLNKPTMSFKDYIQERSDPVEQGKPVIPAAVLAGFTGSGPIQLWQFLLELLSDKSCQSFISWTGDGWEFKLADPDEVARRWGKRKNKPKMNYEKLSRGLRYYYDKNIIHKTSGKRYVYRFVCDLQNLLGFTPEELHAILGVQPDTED
Outline: as §1

SPDEF = biological target: T9, SPDEF (Homo sapiens, UniProt O95238 1-335); conditions: protein: recombinant; tags: N-terminal GST; dsDNA, one strand shown
T9 sequence: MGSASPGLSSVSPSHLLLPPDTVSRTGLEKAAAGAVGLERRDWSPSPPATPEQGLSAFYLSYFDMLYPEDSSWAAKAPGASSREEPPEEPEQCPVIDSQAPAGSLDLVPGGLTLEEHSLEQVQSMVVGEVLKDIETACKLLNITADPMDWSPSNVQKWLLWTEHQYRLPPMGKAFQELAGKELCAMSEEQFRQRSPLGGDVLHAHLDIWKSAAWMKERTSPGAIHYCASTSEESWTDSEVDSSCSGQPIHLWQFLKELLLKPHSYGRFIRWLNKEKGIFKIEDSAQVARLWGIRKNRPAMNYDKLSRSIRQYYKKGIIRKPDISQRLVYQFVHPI
Outline: as §1

ETV7 = biological target: T10, ETV7 (Homo sapiens, UniProt Q9Y603 1-341); conditions: protein: recombinant; tags: N-terminal GST; dsDNA, one strand shown
T10 sequence: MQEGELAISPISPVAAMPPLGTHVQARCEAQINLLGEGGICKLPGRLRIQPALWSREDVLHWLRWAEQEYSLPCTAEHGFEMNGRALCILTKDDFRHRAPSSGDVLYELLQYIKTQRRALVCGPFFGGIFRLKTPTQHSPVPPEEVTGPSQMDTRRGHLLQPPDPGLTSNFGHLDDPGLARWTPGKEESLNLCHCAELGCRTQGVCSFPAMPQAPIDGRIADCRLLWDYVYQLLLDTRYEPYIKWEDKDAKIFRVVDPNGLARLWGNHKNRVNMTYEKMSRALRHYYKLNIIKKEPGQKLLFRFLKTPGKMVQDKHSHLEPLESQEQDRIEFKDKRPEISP
Outline: as §1

ELF5 = biological target: T11, ELF5 (Homo sapiens, UniProt Q9UKW6-2 1-255); conditions: protein: recombinant; tags: N-terminal GST; dsDNA, one strand shown
T11 sequence: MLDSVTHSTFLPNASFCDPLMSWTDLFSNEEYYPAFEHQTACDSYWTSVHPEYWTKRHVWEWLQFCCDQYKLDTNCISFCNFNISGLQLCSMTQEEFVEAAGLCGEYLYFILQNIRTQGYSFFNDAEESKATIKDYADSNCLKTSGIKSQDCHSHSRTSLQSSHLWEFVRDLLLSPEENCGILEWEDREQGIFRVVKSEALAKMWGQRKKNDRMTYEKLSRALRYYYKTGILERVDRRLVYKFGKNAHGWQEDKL
Outline: as §1

ETV3 = biological target: T12, ETV3 (Homo sapiens, UniProt P41162-2 1-143); conditions: protein: recombinant; tags: N-terminal GST; dsDNA, one strand shown
T12 sequence: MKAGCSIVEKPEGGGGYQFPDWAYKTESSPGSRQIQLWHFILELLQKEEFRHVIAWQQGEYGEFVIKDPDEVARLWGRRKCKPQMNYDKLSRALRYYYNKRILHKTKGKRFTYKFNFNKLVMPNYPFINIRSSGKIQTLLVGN
Outline: as §1

ETV6 = ETV6 (Homo sapiens, UniProt P41212 1-452); conditions: protein: recombinant; tags: N-terminal GST; dsDNA, one strand shown
Outline: as §1

Chain of CRX (O43186 whole entry): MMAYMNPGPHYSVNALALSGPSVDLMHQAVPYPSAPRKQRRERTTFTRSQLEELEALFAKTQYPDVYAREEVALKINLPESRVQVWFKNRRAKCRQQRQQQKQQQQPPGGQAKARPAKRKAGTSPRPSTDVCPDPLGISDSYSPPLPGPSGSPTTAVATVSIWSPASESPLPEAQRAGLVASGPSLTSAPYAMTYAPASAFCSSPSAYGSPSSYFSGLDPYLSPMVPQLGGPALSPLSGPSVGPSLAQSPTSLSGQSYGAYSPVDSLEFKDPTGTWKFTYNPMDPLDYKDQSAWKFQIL
Chain of ETV5 (P41161 whole entry): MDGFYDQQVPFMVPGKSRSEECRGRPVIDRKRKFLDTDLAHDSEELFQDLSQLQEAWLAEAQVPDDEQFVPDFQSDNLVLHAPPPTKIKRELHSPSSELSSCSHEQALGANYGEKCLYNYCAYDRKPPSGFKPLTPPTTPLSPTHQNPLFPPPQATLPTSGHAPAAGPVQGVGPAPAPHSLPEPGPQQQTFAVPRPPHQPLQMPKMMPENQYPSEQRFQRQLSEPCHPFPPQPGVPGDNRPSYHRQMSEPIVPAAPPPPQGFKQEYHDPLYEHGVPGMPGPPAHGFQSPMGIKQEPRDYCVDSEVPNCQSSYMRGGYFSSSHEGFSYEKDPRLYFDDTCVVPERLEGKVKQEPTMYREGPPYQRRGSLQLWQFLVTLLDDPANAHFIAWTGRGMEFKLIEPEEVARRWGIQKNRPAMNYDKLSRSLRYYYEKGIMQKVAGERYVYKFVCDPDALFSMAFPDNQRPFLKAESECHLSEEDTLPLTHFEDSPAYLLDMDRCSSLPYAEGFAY
Chain of ETV6 (P41212 whole entry): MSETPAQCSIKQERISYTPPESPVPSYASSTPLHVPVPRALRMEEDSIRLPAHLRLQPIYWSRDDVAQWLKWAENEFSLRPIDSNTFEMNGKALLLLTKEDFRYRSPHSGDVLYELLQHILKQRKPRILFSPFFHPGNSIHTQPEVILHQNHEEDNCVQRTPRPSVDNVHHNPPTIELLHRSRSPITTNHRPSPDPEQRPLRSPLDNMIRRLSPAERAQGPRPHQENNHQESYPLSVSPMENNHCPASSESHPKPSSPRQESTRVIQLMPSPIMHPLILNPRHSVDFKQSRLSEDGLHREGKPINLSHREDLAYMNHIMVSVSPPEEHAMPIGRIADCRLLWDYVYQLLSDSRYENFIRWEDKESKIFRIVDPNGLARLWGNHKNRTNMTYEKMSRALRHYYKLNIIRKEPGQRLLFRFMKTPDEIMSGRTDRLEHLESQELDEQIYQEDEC
Chain of ELF4 (Q99607 whole entry): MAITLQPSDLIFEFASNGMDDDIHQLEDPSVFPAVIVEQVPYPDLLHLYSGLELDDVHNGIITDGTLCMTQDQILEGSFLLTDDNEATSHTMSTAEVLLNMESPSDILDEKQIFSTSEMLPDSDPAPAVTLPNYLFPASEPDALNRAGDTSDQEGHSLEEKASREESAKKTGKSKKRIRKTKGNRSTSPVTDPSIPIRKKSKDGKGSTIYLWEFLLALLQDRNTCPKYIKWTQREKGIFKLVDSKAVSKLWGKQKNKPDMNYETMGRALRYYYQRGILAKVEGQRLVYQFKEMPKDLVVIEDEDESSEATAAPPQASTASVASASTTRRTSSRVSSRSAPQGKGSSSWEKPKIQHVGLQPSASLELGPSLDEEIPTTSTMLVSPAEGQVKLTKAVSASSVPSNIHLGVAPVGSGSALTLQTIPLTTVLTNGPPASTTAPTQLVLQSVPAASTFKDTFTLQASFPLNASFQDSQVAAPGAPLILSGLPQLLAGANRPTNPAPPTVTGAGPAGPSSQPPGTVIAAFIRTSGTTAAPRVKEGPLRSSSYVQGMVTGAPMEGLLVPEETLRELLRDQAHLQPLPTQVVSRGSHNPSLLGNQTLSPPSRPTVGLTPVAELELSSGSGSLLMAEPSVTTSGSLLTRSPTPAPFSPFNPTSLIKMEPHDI
Chain of HSF1 (Q00613 whole entry): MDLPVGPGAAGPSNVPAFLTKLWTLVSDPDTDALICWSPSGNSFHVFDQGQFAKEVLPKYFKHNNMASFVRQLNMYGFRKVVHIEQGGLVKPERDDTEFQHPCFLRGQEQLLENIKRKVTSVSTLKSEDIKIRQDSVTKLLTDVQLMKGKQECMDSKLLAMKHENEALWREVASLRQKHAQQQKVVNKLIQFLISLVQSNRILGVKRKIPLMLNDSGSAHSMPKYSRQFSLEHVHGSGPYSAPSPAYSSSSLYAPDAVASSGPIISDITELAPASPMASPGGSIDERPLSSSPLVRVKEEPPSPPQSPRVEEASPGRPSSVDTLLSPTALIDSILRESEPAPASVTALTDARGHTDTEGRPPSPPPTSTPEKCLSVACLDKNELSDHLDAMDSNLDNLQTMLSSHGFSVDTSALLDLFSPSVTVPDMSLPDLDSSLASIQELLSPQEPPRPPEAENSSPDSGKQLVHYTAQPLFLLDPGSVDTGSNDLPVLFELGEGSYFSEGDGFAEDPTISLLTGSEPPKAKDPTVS
Chain of ETV1 (P50549 whole entry): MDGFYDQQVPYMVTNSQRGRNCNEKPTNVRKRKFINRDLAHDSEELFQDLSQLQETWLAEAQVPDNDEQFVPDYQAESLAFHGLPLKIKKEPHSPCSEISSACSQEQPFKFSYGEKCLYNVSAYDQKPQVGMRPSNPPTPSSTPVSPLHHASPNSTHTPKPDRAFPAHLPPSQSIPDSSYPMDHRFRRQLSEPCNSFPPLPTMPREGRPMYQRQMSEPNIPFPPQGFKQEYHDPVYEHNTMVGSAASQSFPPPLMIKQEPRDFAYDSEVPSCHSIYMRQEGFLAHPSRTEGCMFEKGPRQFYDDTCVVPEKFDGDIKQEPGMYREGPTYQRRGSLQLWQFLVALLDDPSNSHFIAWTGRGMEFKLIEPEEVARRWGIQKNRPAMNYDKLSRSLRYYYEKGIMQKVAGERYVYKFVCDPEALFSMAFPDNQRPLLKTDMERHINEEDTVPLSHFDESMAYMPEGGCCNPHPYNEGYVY

TTTCAG
binding signal (FEV): 1.3 fold enrichment (6-mer frequency, TF over GST control)
binding signal (ETV5): 1.28 fold enrichment (6-mer frequency, TF over GST control)
binding signal (HSF1): 1.3 fold enrichment (6-mer frequency, TF over GST control)
binding signal (SPIC): 1.14 fold enrichment (6-mer frequency, TF over GST control)
binding signal (ELF4): 1.33 fold enrichment (6-mer frequency, TF over GST control)
binding signal (ELK4): 1.38 fold enrichment (6-mer frequency, TF over GST control)
binding signal (ETV2): 1.43 fold enrichment (6-mer frequency, TF over GST control)
binding signal (ELF3): 1.24 fold enrichment (6-mer frequency, TF over GST control)
binding signal (CRX): 1.31 fold enrichment (6-mer frequency, TF over GST control)
binding signal (ETV1): 1.39 fold enrichment (6-mer frequency, TF over GST control)
binding signal (ERF): 1.38 fold enrichment (6-mer frequency, TF over GST control)
binding signal (ETV3L): 1.31 fold enrichment (6-mer frequency, TF over GST control)
binding signal (ETS2): 1.27 fold enrichment (6-mer frequency, TF over GST control)
binding signal (SPDEF): 1.37 fold enrichment (6-mer frequency, TF over GST control)
binding signal (ETV7): 1.13 fold enrichment (6-mer frequency, TF over GST control)
binding signal (ELF5): 1.28 fold enrichment (6-mer frequency, TF over GST control)
binding signal (ETV3): 1.27 fold enrichment (6-mer frequency, TF over GST control)
binding signal (ETV6): 1.31 fold enrichment (6-mer frequency, TF over GST control)
